The source made the active and inactive calls.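 The calls were made as follows: active = melting temperature shift above 3 C; inconclusive = shift above 1 C but not above 3 C; inactive = the rest.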
molecular target: 15-hydroxyprostaglandin dehydrogenase [NAD(+)] (Homo sapiens) (UniProt P15428); assay: Thermal Shift Assay for Inhibitors of HPGD (15-Hydroxyprostaglandin Dehydrogenase); details: Recombinant HPGD thermal shift, SYPRO orange DSF, at 250 µM, stronger effect = higher value
Method: Assay Overview: Human 15-Hydroxyprostaglandin dehydrogenase (HPGD) catalyzes the inactivation of prostaglandin E2, and plays a major role in cancer biology by antagonizing the oncogenic potential of cyclooxygenase type 2 (COX2). Studies to assess the stability of human 15-PGDH in presence of compounds was performed as described (Niesen et al., 2007) with variations. References 1. Myung SJ, Rerko RM, Yan M, Platzer P, Guda K, Dotson A, Lawrence E, Dannenberg AJ, Lovgren AK, Luo G, Pretlow TP, Newman RA, Willis J, Dawson D, Markowitz SD. 15-Hydroxyprostaglandin dehydrogenase is an in vivo suppressor of colon tumorigenesis. Proc Natl Acad Sci U S A. 2006 Aug 8;103(32):12098-102. 2. Yan M, Rerko RM, Platzer P, Dawson D, Willis J, Tong M, Lawrence E, Lutterbaugh J, Lu S, Willson JK, Luo G, Hensold J, Tai HH, Wilson K, Markowitz SD. 15-Hydroxyprostaglandin dehydrogenase, a COX-2 oncogene antagonist, is a TGF-beta-induced suppressor of human gastrointestinal cancers. Proc Natl Acad Sci U S A. 2004 Dec 14;101(50):17468-73. 3. Yang L, Amann JM, Kikuchi T, Porta R, Guix M, Gonzalez A, Park KH, Billheimer D, Arteaga CL, Tai HH, Dubois R, Carbone DP, Johnson DH. Inhibition of Epidermal Growth Factor Receptor Signaling Elevates 15-Hydroxyprostaglandin Dehydrogenase in Non-Small-Cell Lung Cancer. Cancer Res. 2007 Jun 15;67(12):5587-5593. 4. Niesen FH, Berglund H, Vedadi M: The use of differential scanning fluorimetry to detect ligand interactions that promote protein stability. Nature protocols 2007; 2:2212-2221 NIH Chemical Genomics Center [NCGC] Structural Genomics Consortium [SGC]
HPGD was diluted to a final assay concentration of 1 uM in 100 mM Tris buffer, pH 8.0, containing 0.01% Tween-20 and 1:1000 SYPRO orange dye. The final assay volume is 10 ul, with or without 200 uM of either NAD+ or NADH. Compounds were added 1:5 from appropriate stock solutions in 10% (v/v) DMSO to comprise either 50 or 250 uM final concentrations. Heat denaturation curves were recorded using a RT-PCR instrument (Mx3005p, Agilent) applying a temperature gradient of 2 degree C/min. Analysis of the data was performed using DSF Analysis vers. 2.5 (ftp://ftp.sgc.ox.ac.uk/pub/biophysics) and Prism 5.0 (GraphPad Software, Inc.)

Sequence of 15-hydroxyprostaglandin dehydrogenase [NAD(+)] (Homo sapiens) (P15428 whole entry, looked up): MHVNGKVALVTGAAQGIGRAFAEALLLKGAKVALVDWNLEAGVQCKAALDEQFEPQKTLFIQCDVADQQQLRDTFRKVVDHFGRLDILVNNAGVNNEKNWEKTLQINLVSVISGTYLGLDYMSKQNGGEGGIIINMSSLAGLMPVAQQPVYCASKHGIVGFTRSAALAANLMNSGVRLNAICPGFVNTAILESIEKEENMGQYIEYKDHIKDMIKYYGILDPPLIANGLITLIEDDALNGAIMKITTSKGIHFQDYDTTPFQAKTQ

| Compound | thermal shift (delta Tm) |
| --- | --- |
| O=C(CSc1nc2ncc(Br)cc2[nH]1)c1cccc([N+](=O)[O-])c1 | 6.9 C (active) |
| O=c1[nH]c(SCc2ccccc2Cl)nc2c1CCC2 | 9.2 C (active) |
| O=C(c1ccc(COc2ccccc2Br)cc1)N1CCCCC1 | 7.1 C (active) |
| O=C(CSc1nc(-c2ccccc2)nn1C(=O)c1ccccc1)Nc1cccc([N+](=O)[O-])c1 | 4 C (active) |
| COc1ccc(OC)c(C(=O)c2ccc(C(=O)N3CCCCC3)cc2)c1 | 3 C (active) |
| COCCNC(=O)C1CCC(Cn2c(=S)[nH]c3ccccc3c2=O)CC1 (stereo not given) | 3.7 C (active) |
| CCN(CC)C(=O)c1sc2nc(-c3cccs3)cc(-c3ccc(Cl)cc3)c2c1N | 0.9 C (inactive) |
| Cc1cccc(-n2cnc3cc(C(=O)N4CCCCC4)ccc32)c1 | 7.3 C (active) |
| Fc1ccccc1CSc1nc2ncc(Br)cc2[nH]1 | 7.6 C (active) |
| COCCNC(=O)c1nc2c(nnn2Cc2cc(C)ccc2C)c(=O)[nH]1 | 8.9 C (active) |
| Cc1cc(-c2nnc3n2CCCCC3)c(C)n1-c1ccccc1 | 5 C (active) |
| COc1ccc2cc(C(=O)N3CCCCCC3)sc(=O)c2c1OC | 3.2 C (active) |
| Cc1ccc(-c2n[nH]c(=S)n2/N=C/C=C\c2ccccc2[N+](=O)[O-])cc1 | 4.5 C (active) |
| O=C(C1CCC(Cn2c(=S)[nH]c3ccccc3c2=O)CC1)N1CCOCC1 (stereo not given) | 6 C (active) |
| O=C(c1ccc(N2C(=O)C3CC=C(Cl)CC3C2=O)cc1)N1CCCCC1 (stereo not given) | 3 C (active) |
| O=C(c1ccc2c(c1)OCCO2)N1CCCCC1 | 3.5 C (active) |
| O=C(CCc1ccc(Oc2cc([N+](=O)[O-])cc([N+](=O)[O-])c2)cc1)N1CCCCC1 | 3.1 C (active) |
| Cc1ccc(C)c(Cn2nnc3c(=O)[nH]c(C(=O)NCc4ccco4)nc32)c1 | 7.5 C (active) |
| Cc1ccccc1CSc1nc2ccccc2c(=O)[nH]1 | 6.1 C (active) |
| O=C(c1ccc2c(c1)OCO2)N1CCc2ccccc2C1 | 3.3 C (active) |

same assay, conditions: Recombinant HPGD thermal shift, SYPRO orange DSF, measured here: delta Tm with NADH cofactor, at 250 µM, stronger effect = higher value

| Compound | thermal shift (delta Tm) [C] |
| --- | --- |
| O=C(CSc1nc2ncc(Br)cc2[nH]1)c1cccc([N+](=O)[O-])c1 | 1.7 |
| O=c1[nH]c(SCc2ccccc2Cl)nc2c1CCC2 | 1.6 |
| O=C(c1ccc(COc2ccccc2Br)cc1)N1CCCCC1 | 10.6 |
| O=C(CSc1nc(-c2ccccc2)nn1C(=O)c1ccccc1)Nc1cccc([N+](=O)[O-])c1 | -7.6 |
| COc1ccc(OC)c(C(=O)c2ccc(C(=O)N3CCCCC3)cc2)c1 | 6.6 |
| COCCNC(=O)C1CCC(Cn2c(=S)[nH]c3ccccc3c2=O)CC1 (stereo not given) | 4.7 |
| CCN(CC)C(=O)c1sc2nc(-c3cccs3)cc(-c3ccc(Cl)cc3)c2c1N | 2.9 |
| Cc1cccc(-n2cnc3cc(C(=O)N4CCCCC4)ccc32)c1 | 13.5 |
| Fc1ccccc1CSc1nc2ncc(Br)cc2[nH]1 | 1.5 |
| COCCNC(=O)c1nc2c(nnn2Cc2cc(C)ccc2C)c(=O)[nH]1 | 6.6 |
| Cc1cc(-c2nnc3n2CCCCC3)c(C)n1-c1ccccc1 | 10.5 |
| COc1ccc2cc(C(=O)N3CCCCCC3)sc(=O)c2c1OC | 7.8 |
| Cc1ccc(-c2n[nH]c(=S)n2/N=C/C=C\c2ccccc2[N+](=O)[O-])cc1 | 0.2 |
| O=C(C1CCC(Cn2c(=S)[nH]c3ccccc3c2=O)CC1)N1CCOCC1 (stereo not given) | 3.9 |
| O=C(c1ccc(N2C(=O)C3CC=C(Cl)CC3C2=O)cc1)N1CCCCC1 (stereo not given) | 6.1 |
| O=C(c1ccc2c(c1)OCCO2)N1CCCCC1 | 7.8 |
| O=C(CCc1ccc(Oc2cc([N+](=O)[O-])cc([N+](=O)[O-])c2)cc1)N1CCCCC1 | 7.9 |
| Cc1ccc(C)c(Cn2nnc3c(=O)[nH]c(C(=O)NCc4ccco4)nc32)c1 | 4.8 |
| Cc1ccccc1CSc1nc2ccccc2c(=O)[nH]1 | 0.4 |
| O=C(c1ccc2c(c1)OCO2)N1CCc2ccccc2C1 | 4.4 |

From PubChem BioAssay AID2427 (National Center for Advancing Translational Sciences (NCATS), 2010)
